From PubChem BioAssay (NCATS)
Records with an inconclusive call do not appear. Active and inactive are the calls of the source. The call rests on the fitted dose curve; in most records, active means well fitted curve in the direction sought with a large enough effect; inconclusive means small, poorly fitted or top-dose-only effect, or another doubt; inactive means no such curve, though single readings can be large; an effect the other way counts as inactive or inconclusive.

Legend:
[1] = molecular target: Rap guanine nucleotide exchange factor 3 (Homo sapiens) (UniProt O95398); experiment: Confirmatory qHTS for antagonist of cAMP-regulated guanine nucleotide exchange factor 3 (EPAC1) (AID 1645880); further: nearly all actives have a fitted effect of over 55% in size; further: potency means the concentration at half of the fitted maximal effect
Sequence of Rap guanine nucleotide exchange factor 3 (Homo sapiens) (O95398 whole entry, looked up): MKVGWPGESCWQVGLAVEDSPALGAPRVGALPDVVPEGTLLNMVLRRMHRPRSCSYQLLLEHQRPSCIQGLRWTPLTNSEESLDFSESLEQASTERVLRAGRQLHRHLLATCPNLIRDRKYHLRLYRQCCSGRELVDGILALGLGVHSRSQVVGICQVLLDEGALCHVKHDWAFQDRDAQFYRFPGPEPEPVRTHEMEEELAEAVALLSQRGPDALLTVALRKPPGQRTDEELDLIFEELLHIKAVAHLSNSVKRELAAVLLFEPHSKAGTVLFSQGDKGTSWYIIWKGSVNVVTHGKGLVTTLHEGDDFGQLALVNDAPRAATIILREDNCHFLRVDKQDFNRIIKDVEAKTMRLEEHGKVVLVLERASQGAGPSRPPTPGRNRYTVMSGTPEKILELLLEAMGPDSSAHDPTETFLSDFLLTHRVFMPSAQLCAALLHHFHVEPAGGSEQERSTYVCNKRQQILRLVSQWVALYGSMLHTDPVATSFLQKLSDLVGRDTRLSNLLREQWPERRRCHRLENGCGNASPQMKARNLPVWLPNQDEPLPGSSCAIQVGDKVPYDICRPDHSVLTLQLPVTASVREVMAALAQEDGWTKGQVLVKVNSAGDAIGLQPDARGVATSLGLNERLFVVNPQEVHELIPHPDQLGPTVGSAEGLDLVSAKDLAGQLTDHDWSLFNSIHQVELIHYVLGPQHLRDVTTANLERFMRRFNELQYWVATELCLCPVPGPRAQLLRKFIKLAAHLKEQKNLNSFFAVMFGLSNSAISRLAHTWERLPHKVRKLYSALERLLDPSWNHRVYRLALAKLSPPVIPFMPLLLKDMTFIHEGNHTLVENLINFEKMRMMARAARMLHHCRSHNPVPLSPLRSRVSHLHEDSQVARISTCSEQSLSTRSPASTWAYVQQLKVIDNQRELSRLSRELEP
Method in brief: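 Released BODIPY-GDP fluoresces less than Rap1-bound BODIPY-GDP; the signal is followed at 480/540 nm at 5-min intervals over 30 min, after 5 min at room temperature. Reactions contain 100 nM EPAC1, 250 nM RAP1B-BODIPY-GDP and 50 uM GDP; results are normalized to ATA and DMSO.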

[2] = molecular target: Rap guanine nucleotide exchange factor 3 (Homo sapiens) (UniProt O95398); experiment: Confirmatory qHTS for agonist of cAMP-regulated guanine nucleotide exchange factor 3 (EPAC1) (AID 1645881); further: nearly all actives have a fitted effect of over 75% in size; further: potency means the concentration at half of the fitted maximal effect;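 on activation: EPAC1 catalysed release of BODIPY-GDP from Rap1B seen as fluorescence loss; 100% = effect of cAMP agonist control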
[3] = molecular target: Rap guanine nucleotide exchange factor 4 (Homo sapiens) (UniProt Q8WZA2); experiment: Confirmatory qHTS for agonist of cAMP-regulated guanine nucleotide exchange factor 4 (EPAC2) (AID 1645884);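 further: nucleotide exchange releases bodipy-GDP from Rap1 and this lowers its fluorescence; nearly all actives have a fitted effect of over 65% in size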; further: potency means the concentration at half of the fitted maximal effect; on activation: on the % scale 0 is the no-effect control and ±100 the full control effect
Sequence of Rap guanine nucleotide exchange factor 4 (Homo sapiens) (Q8WZA2 whole entry, looked up): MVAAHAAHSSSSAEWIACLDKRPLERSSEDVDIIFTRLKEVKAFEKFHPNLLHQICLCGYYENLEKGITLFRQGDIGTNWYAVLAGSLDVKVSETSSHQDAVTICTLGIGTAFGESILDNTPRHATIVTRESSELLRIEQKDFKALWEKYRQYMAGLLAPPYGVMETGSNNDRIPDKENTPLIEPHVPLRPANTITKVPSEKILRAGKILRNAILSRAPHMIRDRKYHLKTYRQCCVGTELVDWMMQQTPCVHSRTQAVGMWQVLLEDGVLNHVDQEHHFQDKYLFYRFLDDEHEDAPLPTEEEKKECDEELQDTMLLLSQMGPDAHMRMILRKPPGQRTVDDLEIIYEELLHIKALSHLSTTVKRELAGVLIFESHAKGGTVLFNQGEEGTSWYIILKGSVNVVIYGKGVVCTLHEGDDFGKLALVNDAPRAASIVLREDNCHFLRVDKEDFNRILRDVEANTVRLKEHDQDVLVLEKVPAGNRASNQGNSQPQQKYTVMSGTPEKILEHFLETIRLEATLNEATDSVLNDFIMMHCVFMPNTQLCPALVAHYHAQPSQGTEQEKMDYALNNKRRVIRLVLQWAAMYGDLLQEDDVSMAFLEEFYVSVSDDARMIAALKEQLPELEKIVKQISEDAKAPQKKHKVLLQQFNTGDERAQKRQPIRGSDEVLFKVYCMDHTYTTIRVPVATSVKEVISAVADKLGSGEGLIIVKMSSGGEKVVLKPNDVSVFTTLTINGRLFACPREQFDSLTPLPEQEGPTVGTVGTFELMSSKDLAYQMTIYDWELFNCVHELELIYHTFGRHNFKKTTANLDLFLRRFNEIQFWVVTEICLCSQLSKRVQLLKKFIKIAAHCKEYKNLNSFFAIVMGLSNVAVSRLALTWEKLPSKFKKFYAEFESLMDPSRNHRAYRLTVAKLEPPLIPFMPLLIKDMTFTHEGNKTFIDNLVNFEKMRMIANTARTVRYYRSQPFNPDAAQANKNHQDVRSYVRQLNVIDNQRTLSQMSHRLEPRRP

[4] = molecular target: Rap guanine nucleotide exchange factor 4 (Homo sapiens) (UniProt Q8WZA2); experiment: Confirmatory qHTS for antagonist of cAMP-regulated guanine nucleotide exchange factor 4 (EPAC2) (AID 1645885); further: nearly all actives have a fitted effect of over 25% in size; further: potency means the concentration at half of the fitted maximal effect; on activity change, negative = inhibition: on the % scale 0 is the no-effect control and ±100 the full control effect
[5] = molecular target: Rap guanine nucleotide exchange factor 3 (Homo sapiens) (UniProt O95398); experiment: Counterscreen qHTS for antagonist of cAMP-regulated guanine nucleotide exchange factor 3 (EPAC1) (AID 1645888); further: % of control where 0% means no effect
Method in brief: (§1)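 Rap1B–BODIPY-GDP (250 nM) with 50 uM GDP; compounds pin-transferred to 9.74 nM–152 uM final (activator) or from 7.32 nM upwards (inhibitor). Fluorescence Ex/Em 480/540 nm read at 5 and 30 min, then after adding cAMP or buffer, at room temperature.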

[6] = molecular target: Rap guanine nucleotide exchange factor 3 (Homo sapiens) (UniProt O95398); experiment: Counterscreen qHTS for agonist of cAMP-regulated guanine nucleotide exchange factor 3 (EPAC1) (AID 1645889); further: nearly all actives have a fitted effect of over 40% in size; further: potency means the concentration at half of the fitted maximal effect; on activation: % of control where 0% means no effect
Method in brief: as §1

COc1ccc(C(=O)c2ccccc2)c2c(O)ccc(C(=O)c3ccccc3)c12
inactive: Potency [1] | Potency [2] | Potency [3] | Potency [4] | Potency [5] | Potency [6]

Cc1ccc(OCCC(=O)OCC(=O)NNC(=O)c2ccccc2)cc1
inactive: Potency [1] | Potency [2] | activation [3] 0.0575% [at 17.1 µM, percent relative to cAMP agonist control] | Potency [4] | activity change, negative = inhibition [5] -6.38% [at 30.8 µM] | activation [6] 0.419% [at 30.8 µM]

CC(C)CNC(=O)c1c(-c2ccccc2)c(-c2ccccc2)nn(C)c1=O
inactive: Potency [1] | Potency [2] | Potency [3] | outcome [4] inactive [at 12.7 µM] | Potency [5] | Potency [6]

CNC(=O)NC(=O)C(NC1CCCc2ccccc21)c1ccccc1 (stereo unspecified)
inactive: Potency [1] | Potency [2] | Potency [3] | Potency [5] | Potency [6]
active: Potency [4] 47.8 µM

CN(C(=O)CSc1nc(-c2ccc(C(C)(C)C)cc2)c(C#N)c(=O)[nH]1)C1CCCCC1
active: Potency [1] 42.6 µM
inactive: Potency [2] | Potency [3] | Potency [4] | Potency [5] | Potency [6]

CC(=O)c1c(C(C)=O)c(C)n(-c2nc(-c3ccccc3)c(C)s2)c1C
inactive: Potency [1] | Potency [2] | Potency [3] | Potency [4] | Potency [5] | Potency [6]

CC1S/C(=N/N=C2CCC(C(C)(C)C)CC2)NC1=O (stereo unspecified)
inactive: Potency [1] | Potency [2] | activation [3] -7.78% [at 17.1 µM, percent relative to cAMP agonist control] | Potency [4] | activity change, negative = inhibition [5] 2.96% [at 30.8 µM] | activation [6] 18.6% [at 30.8 µM]

COc1cc(/C=C2\SC(=S)N(C(C(=O)O)c3ccccc3)C2=O)ccc1O (stereo unspecified)
inactive: Potency [2] | Potency [3] | Potency [5] | Potency [6]
active: Potency [1] 47.8 µM | Potency [4] 42.6 µM

CCOC(=O)c1c(/N=C/C2=C(O)CC(C)(C)CC2=O)sc(C)c1C
inactive: Potency [1] | Potency [2] | activation [3] 5.64% [at 17.1 µM, percent relative to cAMP agonist control] | Potency [4] | activity change, negative = inhibition [5] -9.9% [at 30.8 µM] | activation [6] 1.97% [at 30.8 µM]

CC(NC(=O)c1cc(S(=O)(=O)N2CCOCC2)ccc1N1CCCC1)c1ccc(Cl)c(Cl)c1 (stereo unspecified)
inactive: Potency [1] | Potency [2] | Potency [3] | Potency [4] | Potency [5] | Potency [6]

COc1ccccc1CCc1nnc(CCC(=O)N(C)Cc2cccc3ncccc23)o1
inactive: Potency [1] | Potency [2] | Potency [3] | Potency [4] | Potency [5] | Potency [6]

O=C(Nc1ccncc1)c1ccc2ncsc2c1
inactive: Potency [1] | Potency [2] | Potency [3] | Potency [4] | Potency [5] | Potency [6]

CC1=CC=CC2=NC(=O)CC(C)(C(=O)N(CC(=O)NC(C)C)C3CCCC3)N12 (stereo unspecified)
inactive: Potency [1] | Potency [2] | activation [3] 3.39% [at 17.1 µM, percent relative to cAMP agonist control] | Potency [4] | activity change, negative = inhibition [5] -13.5% [at 30.8 µM] | activation [6] 26.5% [at 30.8 µM]

O=C1NN(c2cccc(Br)c2)C(=O)/C1=C\c1ccccc1
inactive: Potency [2] | Potency [3] | Potency [4] | Potency [5] | Potency [6]
active: Potency [1] 33.8 µM

CC(=O)c1ccc(N2CCN(C(=O)C3CCCN(S(=O)(=O)c4c(C)[nH]c(=O)[nH]c4=O)C3)CC2)cc1 (stereo unspecified)
inactive: Potency [1] | Potency [2] | Potency [3] | Potency [4] | Potency [5] | Potency [6]

CCOC(=O)N(C)c1c(CC)nc2c(OCc3ccc(OC(F)F)cc3)cccn12
inactive: Potency [1] | Potency [2] | Potency [3] | Potency [4] | Potency [5] | Potency [6]

CCCCN1C(=O)/C(=C/C=C2\Oc3ccccc3N2CC)SC1=S
inactive: Potency [1] | Potency [4] | Potency [5]
active: Potency [2] 112 µM | Potency [3] 100 µM | Potency [6] 1.78 µM

COc1ccc(OC)c([C@@H]2OCCC=C[C@H]2C)c1
active: Potency [4] 0.0675 µM
inactive: Potency [1] | Potency [2] | Potency [3] | Potency [5] | Potency [6]

CC(C)(C(=O)N1CCC1(C)C(=O)NS(=O)(=O)c1ccccc1Cl)c1ccccc1 (stereo unspecified)
inactive: Potency [1] | Potency [2] | activation [3] 3.96% [at 17.1 µM, percent relative to cAMP agonist control] | Potency [4] | activity change, negative = inhibition [5] 0.723% [at 30.8 µM] | activation [6] 1.99% [at 30.8 µM]

O=C(COC(=O)c1ccc(O)cc1O)Nc1nnc(-c2ccccc2)o1
inactive: Potency [1] | Potency [2] | Potency [3] | Potency [5] | Potency [6]
active: Potency [4] 84.9 µM

CCCCC1=CC2=CC(=O)C(C)(OC(=O)C3CCCC3)C(=O)C2=CO1 (stereo unspecified)
inactive: Potency [2] | activation [3] 1.4% [at 17.1 µM, percent relative to cAMP agonist control] | Potency [4] | activity change, negative = inhibition [5] -20.6% [at 30.8 µM] | activation [6] 18% [at 30.8 µM]
active: Potency [1] 39.8 µM
